According to publication PMC13494018:

B1: d1r6_design_ppi_81_dldesign_0_cycle1_af2pred (protein)
chain: AATQQILITAAVMLEERLDELGRAAEVAAMALLYGAAFGSLEKAREKLEELAATLSAEEAARARATFDEAVAAAQAAA
B2: d1r6_design_ppi_106_dldesign_0_cycle1_af2pred (protein)
chain: DLISKAVYYYALGIADPANAAEYKAKAQAEIDKLSPEEAAKAKAELEKVTKSQEELAAKSAERAAARAAAA
B3: d1r6_design_ppi_780_dldesign_0_cycle1_af2pred (protein)
chain: NAAATRAFSLAVARQAEETAKQVAGVDPELAKKLKELAKEVRKLAADPATHLQAVEATIEALKAIGEANKKLA
B4: d1r6_design_ppi_905_dldesign_0_cycle0_af2pred (protein)
chain: AAVEAAQEEALRALEEARALAREVLAADPERAARVAARIEEAAELVRDGEKINEGLALLVELAAESPAEVKPALMRAAALAGRAYVLR
B5: d1r6_design_ppi_106_dldesign_0_cycle0_af2pred (protein)
chain: AAISRAMYHHALGLADAANREAHLAAAAALRAALSPEDAARAEAQIAKIEAAAAANQAAAAAARAARAAAA
B6: d1r6_design_ppi_627_dldesign_0_cycle1_af2pred (protein)
chain: DEVQREIRERVERGRETAKRAAQHPATAPIAAAIRATAERAEAASSDPERALNYAQMTDVAIANGELALAQVAA
B7: d1r6_design_ppi_250_dldesign_0_cycle0_af2pred (protein)
chain: SAALAAARGAILQAALSLGVERAREAFARVEASDPAEAAALAEALAAEAAARDPAIGARAAAGAAALRAA
B8: d1r6_design_ppi_480_dldesign_0_cycle1_af2pred (protein)
chain: AAETQQAADIIIANAEHAKRLAKENPEAGEKLVEVLEESAKWVEAKDPEAGAKAKKAVEEAKKVAEAVKAAREAAKALA
B9: d1r6_design_ppi_725_dldesign_0_cycle0_af2pred (protein)
chain: AELAATHMAGVEALNRARAAAVALVALDPARGAAWLAEADELGRRLNEAAADASRAEELKRITEELEKLAERIAAERDAAAA
B10: d1r6_design_ppi_2_dldesign_0_cycle1_af2pred (protein)
chain: EQYFTDRDIAAAEAAAAKYAALAADPEARAYAARFREAAALIRDPATRAEGIDLLAATEAAAAAHAKALAA
B11: d1r6_design_ppi_265_dldesign_0_cycle1_af2pred (protein)
chain: AAAQARALGAVAKQAVLDGKFDEAKQLIEGLVNLAQADPAAAPQAAKEMKEIAKAAEEKAKADPANAAKYKALAKVAAAAAKEAEKAA
B12: d1r6_design_ppi_671_dldesign_0_cycle1_af2pred (protein)
chain: AVEEALKKAEEAAKELEKVAKELGDKEAKEKAKQVKSLIEFAKVAAEAGDEKTALHAAKQAKELAEKALKEAKAKLEAKKAEEEKLKK
B13: d1r6_design_ppi_754_dldesign_0_cycle1_af2pred (protein)
chain: GKEEELLKKAKEYFEEAEKYIKELEEVAAKAGPAAKGLVTFTKNYFERLKAKAEKATPEEALKLAKEAYDFAKDALEAAKTTLAALE
B14: d1r6_design_ppi_17_dldesign_0_cycle0_af2pred (protein)
chain: MDFAASAQAAQRDAERLAERGIASGDAADLRRATEAVEQLLEIVQGLAAQGAAEAGEQLQAAVERTRAALERTRAAAAAAEAAAA
B15: d1r7_design_ppi_3_dldesign_0_cycle1_af2pred (protein)
chain: AAEAAALYEATRAAAEALARVDPALAAEAARLRGQALRYYSLTFVDPAAGRAGVAAVLAEAKRLLAAARARA
B16: d1r6_design_ppi_647_dldesign_0_cycle0_af2pred (protein)
chain: SKAELLAYKALAAAAKNALEQVKTGEEAEKAVESLKKMAEALGDEETAKLAEEALKAIKKSKEEGEKKLEEAKKYAEKKAKEAA
B17: d1r6_design_ppi_166_dldesign_0_cycle0_af2pred (protein)
chain: SAVAADGAAALAVAADLMAAGKEYAAAGDLANAARAYQSARALAATMAAAAAAAGDAATAAALAAAAAAAAAAEAEVKA
B18: d1r6_design_ppi_612_dldesign_0_cycle1_af2pred (protein)
chain: GAALEEQAKKIAEEAIEKIKKGAETGSLSPEEILALASKTVAQLSAIAIASKGGVAAGAGAVEVQKVAAEAL
B19: d1r6_design_ppi_906_dldesign_0_cycle0_af2pred (protein)
chain: AAAAQAEVTIKMGEAVIKQGEEWIEHPEYAEHAAKLLEAVADIAKATAKAAAAADAELAKKVEETRKKLEEVREKAKAVAEA

Target: CD276, Q5ZPR3
Sequence (Q5ZPR3 whole entry): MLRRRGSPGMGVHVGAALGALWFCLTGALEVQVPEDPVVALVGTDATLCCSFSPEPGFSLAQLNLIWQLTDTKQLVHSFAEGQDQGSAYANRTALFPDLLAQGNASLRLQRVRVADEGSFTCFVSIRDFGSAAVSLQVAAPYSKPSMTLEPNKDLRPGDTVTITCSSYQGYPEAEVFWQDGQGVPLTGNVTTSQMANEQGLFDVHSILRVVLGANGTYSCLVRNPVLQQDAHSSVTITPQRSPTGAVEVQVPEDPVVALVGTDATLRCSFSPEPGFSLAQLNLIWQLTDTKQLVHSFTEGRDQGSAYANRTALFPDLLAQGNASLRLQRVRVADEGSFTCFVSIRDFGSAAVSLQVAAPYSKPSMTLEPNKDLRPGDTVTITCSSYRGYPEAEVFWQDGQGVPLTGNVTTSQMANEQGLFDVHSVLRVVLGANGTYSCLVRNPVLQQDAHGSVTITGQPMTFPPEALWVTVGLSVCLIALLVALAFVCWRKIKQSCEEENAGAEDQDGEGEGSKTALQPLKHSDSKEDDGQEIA

Binding in a display sort, inactive:
B1 not found
B2 not found
B3 not found
B4 not found
B5 not found
B6 not found
B7 not found
B8 not found
B9 not found
B10 not found
B11 not found
B12 not found
B13 not found
B14 not found
B15 not found
B16 not found
B17 not found
B18 not found
B19 not found
